Data reported in PubChem BioAssay (Tox21).
Results filed as inconclusive are left out. Calls of active or inactive are those of the source. Unless noted, calls come from the whole dose curve; as a rule, active = well fitted curve in the direction sought with a large enough effect in the repeat runs; inconclusive = weak or mixed curves; inactive = no such curve, though single readings can be large; an effect the other way counts as inactive or inconclusive.

Experiments:
[1] = qHTS assay to identify small molecule antagonists of the retinoid acid receptor (RAR) signaling pathway - cell viability counter screen (AID 1159551); note: nearly all actives have a fitted effect of over 35% in size
In short: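 Viability of C3RL4 cells is quantified from ATP by luminescence after 6 h treatment at 37 C with compounds and 1 uM retinol.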

[2] = qHTS assay to identify small molecule antagonists of the estrogen related receptor (ERR) signaling pathway from Tox21 library - cell viability counter screen (AID 1224834); note: nearly all actives have a fitted effect of over 30% in size
In short: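 In this quantitative HTS format, ERR cells receive compounds in DMSO and are incubated for 17.5 h at 37 C. Live-cell protease activity is then detected with CellTiter-Fluor.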

[3] = molecular target: Luciferin 4-monooxygenase (Photinus pyralis) (UniProt P08659); test: qHTS assay to identify small molecule inhibitors of firefly luciferase (AID 1224835); note: series mostly up to about 120 µM; nearly all actives have a fitted effect of over 25% in size
In short: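 Biochemical qHTS: compounds run as interplate titrations against purified firefly enzyme, with D-luciferin and ATP each at its KM concentration. Light output recorded by CCD imaging.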

[4] = qHTS assay to identify small molecule agonists of the constitutive androstane receptor (CAR) signaling pathway - cell viability counter screen (AID 1224836); note: series mostly up to about 92 µM; nearly all actives have a fitted effect of over 45% in size
In short: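 HepG2 cells stably carrying hCAR and a CYP2B6-2.2kb reporter were plated 4 h, then given compounds at 15 concentrations plus PK11195 (final 0.75 uM). After 23 h at 37 C, viability was read by CellTiter-Fluor fluorescence.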

[5] = qHTS assay to identify small molecule antagonists of the constitutive androstane receptor (CAR) signaling pathway - cell viability counter screen (AID 1224837); note: series mostly up to about 92 µM; nearly all actives have a fitted effect of over 45% in size
In short: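 In quantitative HTS format, compounds at 15 concentrations were applied to HepG2 cells double-transfected with hCAR and CYP2B6-2.2kb under 50 nM CITCO stimulation; live-cell protease activity was read after 23 hr via CellTiter-Fluor.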

[6] = molecular target: Nuclear receptor subfamily 1 group I member 3 (Homo sapiens) (UniProt Q14994); test: qHTS assay to identify small molecule antagonists of the constitutive androstane receptor (CAR) signaling pathway (AID 1224838); note: nearly all actives have a fitted effect of over 40% in size
In short: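 CITCO-stimulated (50 nM final) HepG2 cells stably transfected with hCAR and CYP2B6-2.2kb luciferase were exposed to compounds at 15 concentrations for 24 h at 37 C/5% CO2. A luciferase reagent was added and luminescence recorded after 30 min.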

[7] = molecular target: Nuclear receptor subfamily 1 group I member 3 (Homo sapiens) (UniProt Q14994); test: qHTS assay to identify small molecule agonists of the constitutive androstane receptor (CAR) signaling pathway (AID 1224839);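 note: HepG2 cells stably carrying human CAR and a CYP2B6 luciferase reporter; series mostly up to about 92 µM; nearly all actives have a fitted effect of over 15% in size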
In short: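 HepG2 cells stably expressing hCAR and a CYP2B6-2.2kb luciferase reporter were treated with compounds at 15 concentrations plus 0.75 uM PK11195 (final) for 24 h at 37 C; luminescence was read after ONE-Glo addition.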

[8] = qHTS assay to identify small molecule antagonists of the estrogen related receptor signaling pathway with the pleiotropic PPARgamma coactivator (PGC) from Tox21 10K library - cell viability counter screen (AID 1224840; active = well fitted cell-killing curve with a large enough effect in the repeat runs, not every such curve was filed as active; note: nearly all actives have a fitted effect of over 40% in size)
In short: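 Viability counter screen, PGC/ERR cells: 17.5 h compound exposure at 37 C, CellTiter-Fluor fluorescence endpoint.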

[9] = molecular target: Thyrotropin receptor (Homo sapiens) (UniProt P16473); test: qHTS assay to identify small molecule agonists of the thyroid stimulating hormone receptor (TSHR) signaling pathway (AID 1224843; calls by dose curve; note: nearly all actives have a fitted effect of over 45% in size)
In short: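 Agonist-mode screen: TSHR HEK293 cells received test chemicals for half an hour at room temperature, then HTRF cAMP detection reagents for one hour prior to fluorescence measurement. Each chemical ran as a 15-concentration series, triplicated.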

[10] = qHTS assay to identify small molecule agonists of the hypoxia (HIF-1) signaling pathway - cell viability counter screen (AID 1224844; calls by dose curve; note: nearly all actives have a fitted effect of over 50% in size)
In short: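 Same wells as the HIF-1 reporter screen; ME-180 cells carrying HRE-bla, 17 hr treatment at 37C; CellTiter-Glo luminescence read after 30 min at room temperature.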

[11] = qHTS assay to identify small molecule agonists of H2AX (AID 1224845; active = well fitted activation curve with a large enough effect in the signal ratio in the repeat runs, not every such curve was filed as active; the % refers to the signal ratio)
In short: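 Wild-type CHO-K1 cells, plated overnight, exposed 3hr at 37C to 15 concentrations (0.76% DMSO final). Lysed, then HTRF anti-pH2AX (S139) cryptate and anti-H2AX-d2 antibodies, 24 hr room temperature; 665/620 nm emission read.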

[12] = qHTS assay to identify small molecule antagonists of the estrogen related receptor signaling pathway with the pleiotropic PPARgamma coactivator (PGC) from Tox21 10K library (AID 1224841; call rule not given here; note: series mostly up to about 92 µM; actives are mostly falling curves and most rising ones were filed inactive; nearly all actives have a fitted effect of over 50% in size)
In short: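 In the PGC/ERR line, DMSO solutions of test chemicals are pin-delivered to 2,000 cells/well six hours after dispensing. Following eighteen hours' incubation, One-Glo reagent is added and luminescence recorded.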

[13] = qHTS assay to identify small molecule agonists of the estrogen related receptor signaling pathway with the pleiotropic PPARgamma coactivator (PGC) from Tox21 10K library (AID 1224842); note: nearly all actives have a fitted effect of over 15% in size; note: potency is the fitted concentration of half-maximal effect
In short: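 PGC/ERR reporter cell line, 2,000 cells per well, incubated 6 h at 37 C before 23 nL compound in DMSO was added. After 18 h at 37 C, One-Glo luminescence read following 30 min at room temperature.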

[14] = qHTS assay to identify small molecule antagonists of the estrogen related receptor (ERR) signaling pathway - cell viability counter screen (AID 1224818); note: series mostly up to about 46 µM
In short: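 Cytotoxicity check run alongside the ERR antagonist screen: cells exposed to test compounds 17.5 h at 37 C, viability taken as CellTiter-Fluor fluorescence intensity.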

[15] = qHTS assay to identify small molecule antagonists of the estrogen related receptor (ERR) signaling pathway (AID 1224819; note: series mostly up to about 46 µM; nearly all actives have a fitted effect of over 50% in size)
In short: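 ERR reporter cells were plated at 2,000 cells/well and left 6 h at 37 C/5% CO2 before pin-tool transfer of compounds in DMSO. After 18 h at 37 C, One-Glo was added and luminescence was read 30 min later at room temperature.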

[16] = qHTS assay to identify small molecule agonists of the estrogen related receptor (ERR) signaling pathway (AID 1224820)
In short: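 After 6 h plating (2,000 cells/well) and 18 h compound treatment at 37 C, ERR cells were lysed with One-Glo and luminescence read after 30 min at room temperature.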

[17] = test system: estrogen-related receptor alpha (ERRalpha) with PGC-1alpha coactivator, human; test: qHTS assay to identify small molecule antagonists of the estrogen related receptor signaling pathway with the pleiotropic PPARgamma coactivator (PGC) (AID 1224821; calls by dose curve;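 note: series mostly up to about 46 µM; lower luminescence signal means antagonism of PGC/ERR signalling; nearly all actives have a fitted effect of over 50% in size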)
In short: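 Luminescence from One-Glo luciferase reagent (30 min, room temperature) measured after 18 h compound treatment at 37 °C. Cells carry the PGC/ERR reporter and were seeded 6 h prior to dosing.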

[18] = qHTS assay to identify small molecule agonists of the estrogen related receptor signaling pathway with the pleiotropic PPARgamma coactivator (PGC) (AID 1224823)
In short: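 Luminescence from One-Glo reagent (30 min, room temperature) was read after 18 h compound treatment at 37 C of PGC/ERR cells plated 6 h beforehand; compounds delivered in DMSO by pin tool.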

Measured: Potency

Sequence of Thyrotropin receptor (Homo sapiens) (P16473 whole entry, looked up): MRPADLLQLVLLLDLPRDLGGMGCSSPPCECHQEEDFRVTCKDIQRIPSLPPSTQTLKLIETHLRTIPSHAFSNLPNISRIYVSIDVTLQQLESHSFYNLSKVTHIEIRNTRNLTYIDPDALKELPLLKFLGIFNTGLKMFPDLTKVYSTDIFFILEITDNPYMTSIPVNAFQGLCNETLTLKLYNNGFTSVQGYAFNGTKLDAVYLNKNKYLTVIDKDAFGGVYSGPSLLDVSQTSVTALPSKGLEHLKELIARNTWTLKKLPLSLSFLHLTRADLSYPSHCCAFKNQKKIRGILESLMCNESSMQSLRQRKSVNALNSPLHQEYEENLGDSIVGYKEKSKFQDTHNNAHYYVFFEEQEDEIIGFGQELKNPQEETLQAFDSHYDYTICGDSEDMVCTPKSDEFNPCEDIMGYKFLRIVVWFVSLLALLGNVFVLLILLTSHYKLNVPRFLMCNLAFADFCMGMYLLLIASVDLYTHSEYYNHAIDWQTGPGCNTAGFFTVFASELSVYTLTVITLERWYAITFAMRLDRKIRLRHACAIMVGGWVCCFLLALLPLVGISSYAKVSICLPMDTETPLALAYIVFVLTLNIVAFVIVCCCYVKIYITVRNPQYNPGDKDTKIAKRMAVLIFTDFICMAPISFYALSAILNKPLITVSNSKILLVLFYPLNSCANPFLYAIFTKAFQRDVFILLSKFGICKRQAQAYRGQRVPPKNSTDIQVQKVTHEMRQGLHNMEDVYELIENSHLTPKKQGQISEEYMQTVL
Sequence of Nuclear receptor subfamily 1 group I member 3 (Homo sapiens) (Q14994 whole entry, looked up): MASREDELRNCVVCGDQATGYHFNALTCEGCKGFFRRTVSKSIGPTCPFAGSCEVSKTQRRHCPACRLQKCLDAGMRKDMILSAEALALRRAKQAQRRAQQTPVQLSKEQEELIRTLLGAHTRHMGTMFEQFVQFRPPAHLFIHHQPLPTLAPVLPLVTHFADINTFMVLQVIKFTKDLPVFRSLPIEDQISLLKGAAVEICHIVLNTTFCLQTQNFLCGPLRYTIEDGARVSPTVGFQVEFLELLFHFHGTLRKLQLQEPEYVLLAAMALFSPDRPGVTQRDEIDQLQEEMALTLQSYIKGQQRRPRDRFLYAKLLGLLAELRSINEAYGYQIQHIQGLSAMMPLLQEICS
Sequence of Luciferin 4-monooxygenase (Photinus pyralis) (P08659 whole entry, looked up): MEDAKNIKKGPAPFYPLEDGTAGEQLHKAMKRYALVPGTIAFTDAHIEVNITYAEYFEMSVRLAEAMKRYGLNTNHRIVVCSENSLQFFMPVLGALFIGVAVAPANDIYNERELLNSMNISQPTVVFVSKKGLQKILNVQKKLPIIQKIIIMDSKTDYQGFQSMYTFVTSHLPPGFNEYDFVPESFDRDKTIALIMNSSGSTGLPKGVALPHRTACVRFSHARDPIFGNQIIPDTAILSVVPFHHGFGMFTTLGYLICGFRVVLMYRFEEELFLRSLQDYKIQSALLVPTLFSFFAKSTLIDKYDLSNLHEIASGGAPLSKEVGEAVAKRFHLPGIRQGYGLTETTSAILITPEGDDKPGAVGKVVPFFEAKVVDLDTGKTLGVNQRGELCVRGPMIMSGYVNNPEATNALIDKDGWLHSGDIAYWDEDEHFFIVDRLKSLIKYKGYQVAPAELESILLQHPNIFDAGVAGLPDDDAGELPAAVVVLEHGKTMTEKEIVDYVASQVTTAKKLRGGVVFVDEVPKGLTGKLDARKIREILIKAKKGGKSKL

NC(=O)Cc1cccc2ccccc12
inactive: [1] | [2] | [3] | [4] | [5] | [6] | [7] | [8] | [9] | [10] | [11]

CCOC(=O)COC(=O)c1ccccc1C(=O)OCC
inactive: [1] | [2] | [3] | [4] | [5] | [6] | [7] | [8] | [12] | [13] | [9] | [10] | [11]

CC(=O)C1CCCCC1=O (stereo not given)
inactive: [1] | [2] | [3] | [4] | [5] | [6] | [7] | [8] | [9] | [10] | [11]

O=C(CO)[C@@H](O)[C@H](O)[C@H](O)CO
inactive: [1] | [2] | [3] | [4] | [5] | [6] | [7] | [8] | [12] | [9] | [10] | [11]
active: [13] 1.7 nM

Cc1nc(C2CCCCC2)c(-c2ccc(S(N)(=O)=O)c(F)c2)o1
inactive: [1] | [2] | [3] | [4] | [5] | [6] | [7] | [8] | [12] | [13] | [9] | [10] | [11]

CC1=NN(c2cccc(S(=O)(=O)O)c2)C(=O)C1
inactive: [1] | [2] | [3] | [4] | [5] | [6] | [7] | [8] | [12] | [13] | [9]

O=C(CO)[C@@H](O)[C@H](O)[C@@H](O)CO
inactive: [1] | [2] | [3] | [4] | [5] | [6] | [7] | [8] | [12] | [13] | [9] | [10] | [11]

CCCOC(=O)CC
inactive: [1] | [2] | [3] | [4] | [5] | [6] | [7] | [8] | [9] | [10] | [11]

Nc1ccncc1N
inactive: [1] | [2] | [3] | [4] | [5] | [6] | [7] | [8] | [9] | [10] | [11]

C=CCCC(=O)O
inactive: [1] | [2] | [3] | [4] | [5] | [6] | [7] | [8] | [12] | [13] | [9] | [10] | [11]

CO[Si](C)(OC)c1ccccc1
inactive: [1] | [2] | [3] | [4] | [5] | [6] | [7] | [8] | [12] | [13] | [9] | [10] | [11]

CN(C)C(=O)Oc1ccc[n+](C)c1
inactive: [1] | [14] | [15] | [16] | [17] | [18] | [2] | [3] | [4] | [5] | [6] | [7] | [13] | [9] | [10] | [11]

CC(C)[C@H]1CC[C@@H](C)CC1=O
inactive: [1] | [2] | [3] | [4] | [5] | [8] | [9] | [10] | [11]

CCOCC(C)O (stereo not given)
inactive: [1] | [2] | [3] | [4] | [5] | [8] | [12] | [13] | [9] | [10] | [11]

CO[C@@]1(NC(=O)CSC[C@@H](N)C(=O)O)C(=O)N2C(C(=O)O)=C(CSc3nnnn3C)CS[C@@H]21
inactive: [1] | [2] | [3] | [4] | [5] | [8] | [12] | [13] | [9] | [10] | [11]

CC(=O)NC(=O)c1ccccc1O
inactive: [1] | [2] | [3] | [4] | [5] | [8] | [9] | [10] | [11]

O=CN(CCO)CCO
inactive: [1] | [2] | [3] | [4] | [5] | [8] | [12] | [13] | [9] | [10] | [11]

O=S(=O)(O)c1cccc2ccccc12
inactive: [1] | [2] | [3] | [4] | [5] | [8] | [12] | [13] | [10] | [11]
